The record followed here is PubChem BioAssay (NCATS).

Records with an inconclusive call do not appear. The source made the active and inactive calls. Calls come from the whole dose curve; as a rule, active = well fitted cell-killing curve with a large enough effect; inconclusive = small, poorly fitted or top-dose-only effect, or effect the other way; inactive = no such curve, though single readings can be large or run the other way.
Potency is the fitted concentration of half-maximal effect.

A short description of the assay: Quantitative High-Throughput drug screen in 47 multiple myeloma cell lines against the NCATS MIPE library collection: UTMC2_PLB cell viability assay (AID 1919868). Note: nearly all actives have a fitted effect of over 55% in size. Particulars: CellTiter-Glo ATP luminescence, 48 h; viability (% of DMSO control): at 45.8 µM (top of the series). The source says: PI: Beverly A. Mock Ph.D.
Laboratory of Cancer Biology and Genetics,
Center for Cancer Research, National Cancer Institute,
National Institute of Health, Bethesda, Maryland
Drug resistance and disease progression are common in multiple myeloma (MM) patients, underscoring the need for new therapeutic combinations. […] We hypothesized that effective combinations would reduce MYC expression and enhance p16 activity. […] These preclinical data identify potentially useful drug combinations for evaluation in drug-resistant MM and reveal potential mechanisms of combined drug sensitivity.
Described herein is the primary MIPE qHTS used to cherrypick compounds. Validated compounds were then further tested for potential synergistic activiy.
[1] Peat TJ, Gaikwad SM, Dubois W, Gyabaah-Kessie N, Zhang S, Gorjifard S, Phyo Z, Andres M, Hughitt VK, Simpson RM, Miller MA, Girvin AT, Taylor A, Williams D, D'Antonio N, Zhang Y, Rajagopalan A, Flietner E, Wilson K, Zhang X, Shinn P, Klumpp-Thomas C, McKnight C, Itkin Z, Chen L, Kazandijian D, Zhang J, Michalowski AM, Simmons JK, Keats J, Thomas CJ, Mock BA. Drug combinations identified by high-throughput screening promote cell cycle transition and upregulate Smad pathways in myeloma. Cancer Lett. 2023 Aug 1;568:216284. doi: 10.1016/j.canlet.2023.216284. Epub 2023 Jun 24. PMID: 37356470; PMCID: PMC10408729.
SEQUENCE No. (e.g., 1, 2, 3, etc.); […] (e.g., Cells, Incubation, Reagent, etc.); VALUE and DESCRIPTION.
1; Cells; 5 uL; white, solid bottom 1536-well Greiner assay plate.
2; Compounds; 23 nL; Kalypsis pin tool (Wako USA) equipped with a 1536-well pin head to transfer to the assay plates.
3; Incubation; 48 hours; 37C incubation.
4; Reagent;5uL; CellTiter Glo (Promega).
5; Detector; 425V; Luminescence; Viewlux PerkinElmer.
NOTES (numbers refer to Sequence numbers above)
1. The cell-based screening methods employed in this study were like those previously published. Briefly, the corresponding myeloma cell lines were screened in 1,536-well plates with 500 cells, 5-uL per well for inhibition of cell viability (assessed by measuring ATP levels with CellTiterGlo).
2. NCATS MIPE 4.0 library of approved and investigational drugs were added using the Kalypsis pin tool. Wells treated with DMSO only for 100% viability and media only for 0% viability were used as controls.
3. The assay plates were covered and incubated for 48 hours in a 37C, 5% CO2 incubator with controlled humidity.
4. After 48 hours, CellTilter-GloTM luminescent substrate mix (Promega) reagent was added to the assay plate and plates we incubated for 5 min at room temperature.
5. Signal was measured as median relative luminescence units on a ViewLux (PerkinElmer) multiplate reader.
[1] Heske CM, Davis MI, Baumgart JT, Wilson K, Gormally MV, Chen L, Zhang X, Ceribelli M, Duveau DY, Guha R, Ferrer M, Arnaldez FI, Ji J, Tran HL, Zhang Y, Mendoza A, Helman LJ, Thomas CJ. Matrix Screen Identifies Synergistic Combination of PARP Inhibitors and Nicotinamide Phosphoribosyltransferase (NAMPT) Inhibitors in Ewing Sarcoma. Clin Cancer Res. 2017 Dec 1;23(23):7301-7311. doi: 10.1158/1078-0432.CCR-17-1121. Epub 2017 Sep 12. PMID: 28899971; PMCID: PMC6636827.
(In general: ATP-based viability assays read luminescence as a measure of living cells.)
Turning to `COc1cc2cc(c1Cl)N(C)C(=O)C[C@H](OC(=O)C(C)C)[C@]1(C)O[C@H]1[C@H](C)[C@@H]1C[C@@](O)(NC(=O)O1)[C@H](OC)C=CC=C(C)C2`, the Potency entry is “inactive”. Consider `Cc1ccccc1-n1c(Cn2cnc3c(N)ncnc32)nc2cccc(C)c2c1=O`, for which the Potency was 66.2 nM (active). Same read-out and setting: next, `CC(C)N[C@@H]1CCn2c(=O)[nH]c3cccc(c32)[C@@H]1O`: 10500 nM (active); `CC1=C(O)C(=O)C=C2C1=CC=C1[C@@]2(C)CC[C@@]2(C)[C@@H]3C[C@](C)(C(=O)O)CC[C@]3(C)CC[C@]12C`: 1480 nM (active).

Take `O=C1C=CC[C@@H]2[C@H]3CCCN4CCC[C@@H](CN12)[C@@H]34`: the Potency entry is “inactive”. The same measure, in the same setting: to `COC1=C[C@@H]2[C@@H]3Cc4ccc(OC)c(O)c4[C@]2(CCN3C)CC1=O` belongs 4690 nM (active); to `CO[C@H]1CCC(O[C@H]2C[C@H]([C@]3(C)CC[C@]4(C[C@H](O)[C@@H](C)[C@@H]([C@@H](C)C=C(C)C(=O)[C@H](C)C[C@H](C)C(=O)O)O4)O3)O[C@]3(O[C@@H]([C@H]4O[C@@](O)(CO)[C@H](C)C[C@H]4C)C[C@H]3C)[C@H]2C)O[C@H]1C` (stereo not given in full), 469 nM (active); to `CC[C@H]1C=CC=CC[C@@H](C)[C@H](O)[C@@](C)(O)C(=O)[C@@H](C)[C@H](O)[C@@H](C)C(=O)[C@@H](C)[C@H](O)[C@@H](C)C=CC(=O)O[C@@H]2[C@@H](C)[C@H](CC1)O[C@]1(CC[C@H](C)[C@H](C[C@@H](C)O)O1)[C@H]2C`, 1 nM (active).

As for `O=c1[nH]c2ccccc2n1C1CCN(Cc2ccc(-c3[nH]c4cc5ncnc5cc4nc3-c3ccccc3)cc2)CC1`, the Potency was 13200 nM (active). Turning to `COc1ccc(N(C(=O)Oc2c(C)cccc2C)c2ccnc(Nc3ccc(N4CCN(C)CC4)cc3)n2)c(OC)c1`, the viability (% of DMSO control) was 84% (active). Take `CC(=O)OCC1=C(C(=O)O)N2C(=O)[C@@H](N)[C@@H]2SC1`: the Potency entry was “inactive”. On the same count and under the same terms, next, `CC=C(C)C(=O)O[C@H]1C(C)=C2[C@@H]3OC(=O)[C@@](C)(O)[C@@]3(O)[C@@H](OC(=O)CCC)C[C@](C)(OC(C)=O)[C@@H]2[C@@H]1OC(=O)CCCCCCC`: 743 nM (active). As to `O=c1[nH]c2ccc(Cl)cc2c(N[C@@H]2CN3CCC2CC3)c1-c1nc2ccccc2[nH]1`, the Potency is 332 nM (active). On to `CCOC(=O)c1c(C(C#N)=CN)c2ccc(Cl)c(Cl)c2n1C`, for which the Potency entry was “inactive”. The same measure, in the same setting: next, `CC(C)N(CCNC(=O)CN1CCCC1=O)C(C)C`: “inactive”.

In the case of `C=CCON=C(C[C@H]1O[C@@H]2O[C@]3(C)CC[C@@H]4[C@H](C)CC[C@@H]([C@H]1C)[C@@]24OO3)[C@H]1O[C@@H]2O[C@]3(C)CC[C@H]4[C@H](C)CC[C@@H]([C@@H]1C)[C@@]24OO3`, the Potency is 372 nM (active). The same measure, in the same setting: next, `CC(C)[C@]12O[C@@H]1[C@@H]1O[C@]13[C@]1(O[C@H]1C[C@@H]1C4=C(CC[C@@]13C)C(=O)OC4)[C@H]2O`: “inactive”; `C[C@]12CC[C@H]3[C@@H](CCC4=CC(=O)CC[C@@]43C)[C@H]1CC[C@H]2O`: “inactive”; `C[C@@H]1CC[C@@]2(OC1)O[C@H]1C[C@H]3[C@@H]4CC=C5C[C@@H](O[C@@H]6O[C@H](CO)[C@@H](O[C@@H]7O[C@@H](C)[C@H](O)[C@@H](O)[C@@H]7O)[C@H](O)[C@@H]6O[C@@H]6O[C@@H](C)[C@H](O)[C@@H](O)[C@@H]6O)CC[C@]5(C)[C@@H]4CC[C@]3(C)[C@@H]1[C@H]2C`: 2640 nM (active). As to `CCCC[N+]1(C)[C@H]2CC(OC(=O)[C@H](CO)c3ccccc3)C[C@H]1[C@H]1O[C@H]12` (stereo not given in full), the Potency entry is “inactive”. With `CN[C@@H]1Cc2cccc3[nH]c(=O)n(c23)C1`, the Potency result is “inactive”.

With `COc1ccc2c(c1)[C@]13CCCCC1C(C2)N(C)CC3` (stereo not given in full), the Potency entry is “inactive”. For `CC=C(C)C(=O)N[C@@H](c1ccccc1)[C@@H](O)C(=O)O[C@H]1C[C@@]2(O)[C@@H](OC(=O)c3ccccc3)[C@@H]3[C@]4(OC(C)=O)CO[C@@H]4C[C@H](O)[C@@]3(C)C(=O)[C@H](OC(C)=O)C(=C1C)C2(C)C`, the Potency result was “inactive”. Same read-out and setting: next, `Cc1c(C(=O)Nc2cccc(C(F)(F)F)c2)cc(-c2ccccc2)n1CCCN1CCOCC1`: 5900 nM (active); `NC1CC1c1ccccc1` (stereo not given): “inactive”; `Cc1[nH]nc2ccc(-c3cncc(OC[C@@H](N)Cc4c[nH]c5ccccc45)c3)cc12`: 372 nM (active). Turning to `CC[C@@]1(O)C(=O)OCc2c1cc1n(c2=O)Cc2cc3ccccc3nc2-1`, the Potency is 16.6 nM (active). On the same count and under the same terms, to `C1=C2CCCN[C@H]2[C@@H]2C[C@H]1[C@@H]1CCCCN1C2` belongs “inactive”; to `Cc1ccccc1-n1c(Cn2ncc3c(N)ncnc32)nc2cccc(C)c2c1=O`, 74.3 nM (active). Same read-out and setting: next, `C[C@H]1CCCC=CC2C[C@H](O)C[C@@H]2[C@H](O)C=CC(=O)O1` (stereo not given in full): “inactive”. Same read-out and setting: next, `CC(C)(O)C=CC(=O)[C@](C)(O)[C@H]1[C@H](O)C[C@]2(C)[C@@H]3CC=C4[C@@H](C=C(O)C(=O)C4(C)C)[C@]3(C)C(=O)C[C@@]12C`: 41.8 nM (active). On to `C[C@]12CC[C@H](O)CC1=CC[C@H]1[C@H]3CCC(=O)[C@@]3(C)CC[C@@H]12`, for which the Potency result is “inactive”. On the same count and under the same terms, next, `CC[C@@H]1[C@@H](C)O[C@@](O)([C@@H](C)[C@H](O)[C@H](C)[C@H]2OC(=O)C=CC=C[C@@H](C)[C@@H]([C@@H](C)[C@@H](O)[C@H](C)[C@@]3(O)C[C@H](O[C@H]4C[C@H](O)[C@H](O)[C@H](C)O4)[C@H](CC)[C@@H](C)O3)OC(=O)C=CC=C[C@@H]2C)C[C@H]1O[C@H]1C[C@H](O)[C@H](O)[C@H](C)O1`: 1050 nM (active); `Cc1c(N)nc([C@H](CC(N)=O)NC[C@@H](N)C(N)=O)nc1C(=O)N[C@H](C(=O)N[C@@H](C)[C@H](O)[C@@H](C)C(=O)N[C@@H](C(=O)NCCc1nc(-c2nc(C(=O)NCCC[S+](C)C)cs2)cs1)[C@@H](C)O)C(O[C@H]1O[C@H](CO)[C@H](O)[C@@H](O)[C@@H]1O[C@H]1O[C@H](CO)[C@@H](O)[C@H](OC(N)=O)[C@H]1O)c1cnc[nH]1` (stereo not given in full): 209 nM (active); `CN(C)NC(=O)CCC(=O)O`: 37.2 nM (active). For the compound `CC(=O)Nc1ccc(OC[C@](C)(O)C(=O)Nc2ccc([N+](=O)[O-])c(C(F)(F)F)c2)cc1`, the Potency result is “inactive”. On to `O=[N+]([O-])c1ncc[nH]1`, for which the Potency result is “inactive”. The same measure, in the same setting: to `COCC1(CO)C(=O)C2CCN1CC2` (stereo not given) belongs 11800 nM (active); to `COc1ccc2c(c[n+](C)c3c4cc5c(cc4ccc23)OCO5)c1OC`, 5260 nM (active). Same read-out and setting: to `CCOP(=O)(OCC)C(C)NC(=O)N(CCCl)N=O` (stereo not given) belongs “inactive”.
